This note sets out measurements from PubChem BioAssay (NCI).

Among the test systems are HCT-15 colon; HT29 colon; U251 CNS; PC-3 prostate; SK-MEL-5 melanoma; UACC-62 melanoma; LOX IMVI melanoma; SK-MEL-28 melanoma; SNB-75 CNS; SNB-19 CNS.
Common to all, as to assay: NCI-60 one-dose screen, 48 h (100 = growth as untreated, 0 = no growth, -100 = all killed)
Common to all, as to conditions: 10 µM unless noted

The panel holds about 83,000 compounds, 20% with a hit somewhere; the sample as a whole holds those more often.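 Note: values are percent growth. 100 is the growth of untreated cells, values between 100 and 0 indicate rising inhibition; between -100 and 0 indicates cell death.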 Unmarked numbers belong to inactive results. The source made the active and inactive calls. The calls were made as follows: active = growth percent below 10; inactive = the rest.

For `Fc1ccc(-c2nn3c(-c4cc(C(F)(F)F)cc(C(F)(F)F)c4)nnc3s2)cc1`, the growth with HCT-15 colon is 89.7%; with HT29 colon, 40.2%; in the assay with U251 CNS, 4.98% (active); in the assay with PC-3 prostate, 39.2%; with SK-MEL-5 melanoma it was 56%; in the assay on UACC-62 melanoma, 53.3%. Also, the growth in the assay on LOX IMVI melanoma was 63.9%; in the assay on SK-MEL-28 melanoma it was 72%.
Regarding `Cc1nn2c(/C=C3/C(=O)Nc4cc(Cl)ccc43)c(-c3ccccc3)nc2s1`, the growth with HCT-15 colon is 37.8%; with SNB-75 CNS it was -20.2% (active); with SNB-19 CNS it was 54%; in the assay with U251 CNS it was -19.9% (active); in the assay with PC-3 prostate, 51.1%; in the assay with SK-MEL-5 melanoma, -24.7% (active). In addition, the growth in the assay with UACC-62 melanoma was -25.4% (active); with LOX IMVI melanoma, -33.3% (active); in the assay with SK-MEL-28 melanoma, -49.4% (active).
For `COC(=O)c1cc2c(/C=C3/NC(=S)NC3=O)coc2n1C`, the growth in the assay on HCT-15 colon is 90.3%; in the assay on SNB-75 CNS, 79.4%; in the assay on SNB-19 CNS it was 101%; in the assay with U251 CNS it was 70.7%; in the assay on PC-3 prostate, 66.7%; in the assay on SK-MEL-5 melanoma it was 96.5%. In addition, the growth was 86.6% in the assay on UACC-62 melanoma, 98.2% in the assay on LOX IMVI melanoma and 97% in the assay on SK-MEL-28 melanoma.
Consider `COc1ccc2ncccc2c1Cc1c(OC)ccc2ncccc12`, for which the growth was 57.8% with HCT-15 colon; 44.1% with SNB-75 CNS; 82.2% in the assay on SNB-19 CNS; 57.4% with U251 CNS; 74.6% in the assay on PC-3 prostate; 60.5% in the assay with SK-MEL-5 melanoma. In addition, the growth is 58% in the assay on UACC-62 melanoma, 68.4% with LOX IMVI melanoma and 77.4% in the assay with SK-MEL-28 melanoma.
For `Cn1ccnc1C(=O)/C=C/c1ccc(C(=O)Nc2nc3ccccc3[nH]2)cc1`, the growth in the assay on HCT-15 colon is 24.3%; with HT29 colon, 8.78% (active); with SNB-19 CNS, 41.1%; in the assay with PC-3 prostate, 38.1%; in the assay on SK-MEL-5 melanoma it was 83.1%; with UACC-62 melanoma, 74.7%. In addition, the growth in the assay with LOX IMVI melanoma was 11.5%; with SK-MEL-28 melanoma, 89.7%.
In the case of `c1ccc2c(-c3nc4ccccc4[nH]3)cccc2c1`, the growth in the assay on HCT-15 colon was 27.1%; in the assay on SNB-75 CNS, 27.8%; with SNB-19 CNS, 52.5%; in the assay on U251 CNS it was 12.5%; in the assay on PC-3 prostate, 54.1%; in the assay with SK-MEL-5 melanoma, 20.1%. Further, the growth is 32.2% in the assay on UACC-62 melanoma, 34.6% in the assay on LOX IMVI melanoma and 51.5% with SK-MEL-28 melanoma.
On to `COc1ccc2nc(NC(=O)CN3CCn4c(nnc4C(F)(F)F)C3)sc2c1`, for which the growth with HCT-15 colon is 93.3%; with HT29 colon, 98.4%; in the assay with U251 CNS, 91.6%; in the assay on PC-3 prostate it was 98.6%; with SK-MEL-5 melanoma, 79.2%; in the assay on UACC-62 melanoma it was 83.9%. For the same molecule, the values for the growth with LOX IMVI melanoma and in the assay on SK-MEL-28 melanoma were 96.6% and 102%, respectively.
For the molecule `COc1ccc(/C=C2/SC(=Nc3c(C)nn(-c4ccccc4)c3N)NC2=O)cc1`, the growth in the assay on HCT-15 colon was 33.3%; in the assay with SNB-75 CNS, 5.59% (active); in the assay with SNB-19 CNS, 51.3%; in the assay with U251 CNS it was 40%; with PC-3 prostate, 29.1%; in the assay on SK-MEL-5 melanoma it was 21.2%. Also, the growth with UACC-62 melanoma was 26.8%; with LOX IMVI melanoma, 33.1%; in the assay on SK-MEL-28 melanoma, 58.7%.
For the molecule `OC(c1cc(-c2cccc(Cl)c2)nc2ccccc12)C1CCCCN1` (centres undefined), the growth with HCT-15 colon is -61.9% (active); in the assay on SNB-75 CNS, -5.41% (active); with SNB-19 CNS it was 18.1%; with U251 CNS, -85.1% (active); in the assay on PC-3 prostate, -26.2% (active); in the assay on SK-MEL-5 melanoma it was -67.5% (active). The growth was -41.2% (active) in the assay with UACC-62 melanoma, -90.7% (active) in the assay with LOX IMVI melanoma and -94.2% (active) in the assay with SK-MEL-28 melanoma.
As to `C=C1CCC2C(C)(COC(=O)CC)C(OC(=O)CC)CCC2(C)C1C/C=C1/C(=O)OCC1OC(=O)CC` (centres undefined), the growth was 0.0652% (active) in the assay on HCT-15 colon; -3.12% (active) with SNB-75 CNS; 62% in the assay on SNB-19 CNS; -72.3% (active) in the assay on U251 CNS; 27.7% in the assay on PC-3 prostate; 16.8% with SK-MEL-5 melanoma. Also, the growth with UACC-62 melanoma is 0.659% (active); with LOX IMVI melanoma, -99.1% (active); in the assay with SK-MEL-28 melanoma it was -36.1% (active).
For `CC1=C([Se]CC(OC(=O)[C@@H](CSSC(C)(C)C)NC(=O)C(C)(C)C)C(=O)NCCCCCC(=O)OCc2ccccc2)C(=O)c2ccccc2C1=O` (some centres undefined), the growth in the assay on HCT-15 colon was 20.4%; with SNB-75 CNS, -92.5% (active); with SNB-19 CNS, -73.5% (active); in the assay on U251 CNS it was -37.5% (active); in the assay on PC-3 prostate it was -20.8% (active); in the assay on SK-MEL-5 melanoma it was -48.8% (active). Moreover, the growth in the assay with UACC-62 melanoma is -30.6% (active); with LOX IMVI melanoma, 4.76% (active); in the assay on SK-MEL-28 melanoma it was -27.3% (active).
Take `O=C(Nc1ccccc1)P(=O)(O)c1ccccc1`: the growth is 99.5% in the assay with HCT-15 colon; 78.8% in the assay with SNB-75 CNS; 103% with SNB-19 CNS; 94.6% with U251 CNS; 95.5% in the assay with PC-3 prostate; 102% with SK-MEL-5 melanoma. Also, the growth with UACC-62 melanoma was 94.1%; in the assay on LOX IMVI melanoma, 96%; with SK-MEL-28 melanoma it was 102%.
For the molecule `COc1ccc(-c2cc(-c3cccnc3)nc(S(=O)(=O)CC(=O)Nc3ccc(C)cc3)c2C#N)cc1OC`, the growth with HCT-15 colon is 95.1%; in the assay on SNB-75 CNS it was 78.7%; in the assay with SNB-19 CNS, 94.6%; with U251 CNS, 91.7%; in the assay on PC-3 prostate, 83.7%; in the assay with SK-MEL-5 melanoma, 72%. For the same molecule, the growth with UACC-62 melanoma was 99.4%; in the assay on LOX IMVI melanoma, 88.9%; with SK-MEL-28 melanoma it was 102%.
